Test results taken from PubChem BioAssay AID652254 (National Center for Advancing Translational Sciences (NCATS), 2013).
The source made the active and inactive calls.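 The calls were made as follows: active = potency for halving colony growth of 5 µM or lower; inconclusive = potency above 5 µM but below 10 µM; inactive = potency of 10 µM or higher.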

test: qHTS for Inhibitors of Ubiquitin-specific Protease USP2a Using CHOP2 as the Reporter: Clonogenic Assay; conditions: clonogenic colony formation, crystal violet, 10 days
From the text: Homeostasis of cellular proteins is maintained through a combination of synthesis and degradation. The pathway that accounts for the majority of protein degradation is the ubiquitin-proteasomal pathway. Ubiquitin (Ub) is highly conserved in all cells and the generation of a multi-Ub chain typically targets proteins for degradation by the proteasome. However, ubiquitination is highly reversible and dynamic. Deubiquitination, the reverse process, is catalyzed through the action of enzymes referred to as isopeptidases or deubiquitinating enzymes (DUBs). This group of enzymes is collectively responsible for maintaining adequate pools of free ubiquitin and regulating the ubiquitination status of cellular proteins. […] To further visualize and quantitate the effect of compounds on cell proliferation, a colony forming or clonogenic assay was performed in 6-well plates using HCT116 cells. […] The colonies were visualized on the Typhoon imager (GE) using Cy5 detection, and quantitated with the associated software. […]
2 mL 300 cells/well were dispensed into a 6-well plate in DMEM with 10% FBS and 1% Pen-Strep and then incubated for 48 hours at 37 deg C, 5% CO2. […] The plate is dried overnight and then read on a GE Typhoon FLA 9500 in end-point mode (Ex 635, Em Long-Pass Red Filter)

**Q.** With Cc1ccc(S(=O)(=O)Nc2cc(C(F)(F)F)ccc2C(=O)Nc2nc(-c3ccccc3)cs2)cc1 as the compound, how does the Potency read?
**A.** 3.6 µM (active)
